# Screening results from PubChem BioAssay.
# TDP-43 rescue = qHTS of TDP-43 Inhibitors: NCGC Sytravon Library Screen | Potency, µM (series often up to 46.1 µM), usual class: activators | yeast TDP-43 toxicity rescue, BacTiter-Glo growth, 24 h | hit rate 0.45% among 45,000; active means well fitted activation curve with a large enough effect; further: 0% is about no effect; nearly all actives have a fitted effect of over 55% in size
#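 TDP-43-expressing yeast, pregrown in raffinose, seeded at OD600 0.02 in galactose medium with compound for 24 hr at 30 deg C. Growth read by BacTiter-Glo luminescence, so rescue of toxicity appears as activation.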
# * marks the source's active call; other numbers are inactive results; i = inactive. The sample as a whole holds a higher share of hits than the screen did. Potency means the concentration at half of the fitted maximal effect.
SMILES,TDP-43 rescue
Cc1ccc(C2c3c(oc4ccccc4c3=O)C(=O)N2c2ccc(C)cn2)cc1 (stereo not given),i
N/C(=N\OC(=O)COc1ccc(Cl)cc1Cl)c1cccnc1,i
Cc1ccc(OC(C)C(=O)Nc2ccc(Cl)cn2)c([N+](=O)[O-])n1 (stereo not given),i
O=[N+]([O-])c1ccc(-c2nc(-c3cccs3)c(-c3cccs3)[nH]2)cc1,3.2µM*
Clc1ccc(-c2cnc3ccccc3n2)cc1,i
O=C(c1c[nH]c(C(=O)N2CCN(c3ccccc3F)CC2)c1)c1cccc(Cl)c1Cl,20µM*
COc1ccc(CNCCC(c2ccc(C)cc2)c2ccco2)cc1 (stereo not given),i
Cc1ccc(N2CCN(c3nc4ccccc4n4nnnc34)CC2)c(C)c1,i
O=C(N/N=C/c1ccc(O)c(O)c1)NC12CC3CC(CC(C3)C1)C2,i
COc1ccccc1NC(=O)CN1C(=O)C(c2ccc(F)cc2)=NC1(C)C,i
Cc1c(O)nc(SCC(=O)Nc2ccc(Cl)cc2Cl)n(-c2ccc(F)cc2)c1=O,i
NC(=O)c1cc(C(=O)c2cccc(Cl)c2Cl)c[nH]1,i
CCOc1cccc2cc(-c3nc4ccc(C(=O)O)cc4[nH]3)c(=O)oc12,i
Cc1ccc(C)c(C2C(=O)c3ccccc3C2=O)c1,i
O=C(Nc1ccc(Br)cn1)c1cccc(-c2cc3ccccc3oc2=O)c1,i
COC(=O)N/N=C/c1ccccc1OCCOc1ccc(OC)cc1,i
Cc1ccc(-c2noc(-c3nnn(CC(=O)Nc4ccc(C)c(Cl)c4)c3N)n2)cc1,i
COc1ccc(Cc2nc3c4cnn(-c5ccccc5Br)c4ncn3n2)cc1,i
CC(=O)Nc1ccc(NC(=O)c2c(C)nn(Cc3ccccc3Cl)c2C)cc1,i
O=C(NCC1CCN(C(=O)c2c(F)c(F)c(F)c(F)c2F)CC1)c1c(F)c(F)c(F)c(F)c1F,18µM*
COc1ccc(C2=NS(=O)(=O)N(C)C(C(=O)Nc3ccc(OC(F)(F)F)cc3)=C2)cc1,i
COc1ccc(CC(=O)O/N=C(\N)c2cccc([N+](=O)[O-])c2)cc1,i
Cc1cnnn1-c1ccc([N+](=O)[O-])cc1,i
N/C(=N\OC(=O)CC1CCCCC1)c1ccc([N+](=O)[O-])cc1,18µM*
Cc1ccc(Cn2c3ccccc3c3cnn(CC(=O)N4CCCCCC4)c(=O)c32)cc1,i
SMILES,TDP-43 rescue
COc1ccc(NC(=O)C2Cc3c(-c4ccco4)ccnc3O2)cc1OC (stereo not given),i
CC(C1CC2CCC1C2)N1CC(O)=C(c2nc3ccccc3[nH]2)C1=N (stereo not given),i
COc1ccc(Cl)cc1NC(=O)CSC1=NN2CCCC(=O)N=C2S1,14µM*
Cc1ccc(C(C)C)c(OCC(=O)Nc2ccc(O)c(-c3nc4cc(Cl)ccc4o3)c2)c1,i
CCOc1cc(-c2nc3ccccc3s2)ccc1O,22µM*
COc1ccccc1Oc1ccnc2cc(Cl)ccc12,i
CNc1cncc(-c2ccccc2NC(C)=O)n1,i
CC(C)c1cc(C(=O)NCc2ccc(F)cc2)no1,i
Cc1c(C(=S)Nc2ccccc2)cnn1-c1ccc([N+](=O)[O-])cc1,i
Cc1ccc(Cn2c(C)c3cnn(CC(=O)O)c(=O)c3c2C)cc1,i
CCN(C(=O)CN1C(=O)c2ccccc2Sc2ccc(C(=O)OC)cc21)c1cccc(C)c1,i
O=C(Cc1cccs1)Nc1nc2ccccc2s1,16µM*
CCCOc1ccc(CNC(=O)c2ccc3c(c2)N(Cc2ccccc2)CCS3)cc1,i
COC(=O)c1cc2sc(C)cc2n1Cc1cccc(OC)c1,i
Cc1cc(Cl)ccc1NC(=O)CSc1nc2c(c(=O)[nH]1)CCC2,i
CCOC(=O)c1c(C)n(-c2ccc(OC)cc2)c2ccc(OC(=O)COc3ccccc3)cc12,i
COC(=O)c1c(-c2cccs2)csc1NC(=O)COc1ccccc1,i
Cc1cccc(C)c1OCc1nc2c3cnn(-c4ccccc4F)c3ncn2n1,i
CCOC(=O)c1ccc(N2C(=O)CC(N3CCN(Cc4ccccc4)CC3)C2=O)cc1 (stereo not given),i
O=c1oc2c(F)cc(F)cc2cc1S(=O)(=O)c1ccc(F)cc1,i
COc1cccc(Nc2nnc(-c3cc4ccc(O)cc4oc3=O)s2)c1,i
COc1cc2c(cc1OC)CN(C(=O)Nc1ccccc1Cl)CC2,13µM*
CCOc1ccc(S(=O)(=O)NCC2CCCO2)cc1NC(=O)c1ccccc1F (stereo not given),i
COc1ccc(N2CCOCC2)c(NC(=O)c2ccc(Br)o2)c1,16µM*
CC(=O)c1cccc(-c2ccnc3c2CC(C(=O)Nc2cccc(OC(F)(F)F)c2)O3)c1 (stereo not given),22µM*
SMILES,TDP-43 rescue
O=C(CCCCCn1c(=O)c2sccc2n(CC(=O)Nc2cc(C(F)(F)F)ccc2Cl)c1=O)NCc1ccccc1Cl,i
O=C(CNCc1ccccn1)Nc1cc(C(F)(F)F)ccc1N1CCOCC1,i
N/C(=N\OC(=O)c1cccc(Cl)c1)c1cccnc1,11µM*
CCN(CC)C(=O)c1ccc(COc2ccccc2Cl)o1,i
O=C(NC(=S)Nc1cccc2cc(O)ccc12)c1ccccc1Br,16µM*
Cn1c(CCC(=O)OCC(=O)NCC(F)(F)F)nc(=O)c2ccccc21,i
CCCSc1ncc(Cl)c(C(=O)Nc2sc(C(C)=O)c(C)c2C(=O)OCC)n1,i
Cc1ccc(CNC(=O)c2sc3nc[nH]c(=O)c3c2C)cc1,i
O=C(CSc1ncn[nH]1)NCCc1ccc(Cl)cc1Cl,i
Cn1c(=O)c(=O)n(C)c2cc(C(=O)NCc3ccccc3Cl)ccc21,i
O=C(COc1ccc(F)cc1)Nc1ccc(Cl)c(-c2nc3ccccc3[nH]2)c1,i
COc1ccc(-c2nc(CNS(=O)(=O)c3ccc(F)cc3)cs2)cc1,i
COc1ccc(NC(=O)C2Cc3c(-c4cccc(C(C)=O)c4)ccnc3O2)cn1 (stereo not given),i
CC1Cc2ccccc2N1C(=O)COC(=O)c1c2c(nc3ccccc13)CCCCC2 (stereo not given),14µM*
Cc1ccc(C(=O)c2cc([N+](=O)[O-])ccc2N2CCOCC2)cc1C,22µM*
Cc1nc(SCC(=O)Nc2ccccc2F)[nH]c(=O)c1Cc1ccccc1,i
CCCS(=O)(=O)c1nc(S(=O)(=O)c2ccc(C)cc2)c(NCc2ccccc2)s1,i
O=C(N/N=C/C(Br)=C\c1ccccc1)c1ccco1,10µM*
CN1CCN(S(=O)(=O)c2ccc(Sc3nnnn3-c3ccccc3)c([N+](=O)[O-])c2)CC1,i
COc1cccc(C(N)c2nc(-c3cc(F)cc(F)c3)cs2)c1 (stereo not given),i
COc1ccc(CC(=O)OCC(=O)N2CCCC(C)C2)cc1 (stereo not given),i
CNc1ccc(-c2cccc(C(=O)N3CCOCC3)c2)cn1,i
C=Cc1ccc(Cn2c(C(=O)O)c(CNCc3ccccc3)c3ccc(OC)cc32)cc1,i
COc1ccccc1/C=N/NC(=O)c1c(-c2ccccc2)noc1C,i
[O-][n+]1cccc2c(Br)cc(Br)c(O)c21,7.9µM*
SMILES,TDP-43 rescue
CC(=O)OC[C@@H]1CN(Cc2ccccc2)C[C@H](n2cnc3c(NC4CCCC4)ncnc32)O1,i
CCCCOc1cccc(C(=O)N(Cc2cccs2)c2ccc(OC)cc2)c1,i
O=C(C1CCCN(S(=O)(=O)c2ccc(Cl)cc2)C1)N1CCCC1 (stereo not given),i
CCOCCCNC(=O)Cn1ncc2c([nH]c3ccc(C)cc32)c1=O,i
COc1ccccc1Nc1ccc(C(=O)O)cc1[N+](=O)[O-],i
COc1ccc(-n2nc([N+](=O)[O-])c(=NCCc3cccc(C)c3)n2O)cc1,13µM*
Cc1ccc2c(COC(=O)c3ccccc3Cl)cc(=O)oc2c1,i
CCOC(=O)c1ccccc1Nc1cc(C)nc2nc(-c3ccco3)nn12,i
COc1cccc(OCc2nc3ccccc3n2C)c1,i
